# Source: PubChem BioAssay (National Center for Advancing Translational Sciences (NCATS))
# Compounds with a hit are over-represented: about 14% of the library has one in this group of screens.
# 4MU fluor: compounds fluorescent in 4-MU spectral region | compound autofluorescence, 340/450 nm, 4-MU equivalents; hits give high values | actives 11% (n = 59,000) | AID 589 | max dye-equivalent concentration, M; in the data active = max dye-equivalent concentration above about 10 nM; inconclusive = mostly about 1.1 nM to 9.6 nM
#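 Compounds in 100 mM Tris, pH 8.0, sat 15 min at room temperature before fluorescence was read at 340 nm excitation/450 nm emission; a per-plate six-point 4-MU standard curve converted signals to dye-equivalent concentration at each compound concentration.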
# A350 autofl: A350 region autofluorescence; max dye-equivalent concentration, M; actives 11% (n = 59,000); Compound autofluorescence, 340/450 nm, Alexa 350 dye-equivalents; hits give high values; AID 590; in the data active = max dye-equivalent concentration above about 10 nM; inconclusive = mostly about 1.1 nM to 9.6 nM
# CRE-bla Fsk: CRE-bla signaling modulation under forskolin stimulation | CHO CRE-bla reporter (cAMP response element driving beta-lactamase), forskolin EC10, beta-lactamase ratio | actives 2.5% (n = 71,000) | Potency, µM (series often up to 38.2 µM), without a hit: at the top dose activity change, negative = inhibition, most hits filed as activators; active = well fitted activation curve with a large enough effect in the signal ratio, with a control signal flat, not every such curve was filed as active; inconclusive = small, poorly fitted or top-dose-only effect, or effect the other way, or a change in a side signal; the % refers to the signal ratio; also: potency is read from the fitted curve at half-maximal effect; % of control where 0% means no effect
#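 CHO CRE-bla cells, overnight plating in Opti-MEM with 0.5% dialyzed FBS; cpd titration + EC10 NKH 477, 3 h 37 °C; CCF4 2 h RT; ex 405/em 460 vs 530 ratio → %Activity, AC50.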
# HADH2 inhib: inhibitors of human HADH2 dehydrogenase | Q99714 | recombinant HADH2, NADH fluorescence, beta-hydroxybutyryl-CoA | Potency, µM (titrated, usually from 57.1 µM), for inactives: at the highest dose activity change, negative = inhibition, most hits filed as inhibitors | actives 3.4% (n = 73,000); also: potency is read from the fitted curve at half-maximal effect; % is scaled to controls: 0 for no effect and ±100 for the full control effect; nearly all actives have a fitted effect of over 60% in size
# Target sequence (Q99714 whole entry, looked up, one chain of several): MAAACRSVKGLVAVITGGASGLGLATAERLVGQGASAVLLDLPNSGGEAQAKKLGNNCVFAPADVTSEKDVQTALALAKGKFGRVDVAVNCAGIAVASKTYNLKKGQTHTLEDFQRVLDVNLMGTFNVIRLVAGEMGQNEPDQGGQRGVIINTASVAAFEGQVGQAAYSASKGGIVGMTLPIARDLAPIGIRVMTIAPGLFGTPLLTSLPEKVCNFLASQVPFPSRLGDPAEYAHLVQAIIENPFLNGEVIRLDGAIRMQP
#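 Buffer 100 mM Tris-HCl pH 9.0/0.01% Tween-20; HADH2 20 nM; NAD+ 1 mM; beta-hydroxybutyryl-CoA 90 uM (all final). 15 min cpd preincubation, RT.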
# AID923: qHTS Assay for Allosteric/Competitive Inhibitors of Caspase-1: Spectroscopic Profiling in AFC Spectral Region | compound fluorescence, AFC spectral region (405/520 nm) | Potency, µM (titrated, usually from 57.5 µM), inactives show at the highest dose fluorescence increase, usual class: activators | actives 1.1% (n = 75,000); also: potency is read from the fitted curve at half-maximal effect; 0% is about no effect
#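 Compound autofluorescence profiled at 405 nm ex/520 nm em during kinetic caspase 1 run (50 nM enzyme, 5 uM Ac-WEHD-AFC, HEPES pH 7.5, 10 mM DTT). Titration up to 57 uM; baseline from regression intercept, normalized to AFC standard curve.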
# HSD17B inhib: HSD17B dehydrogenase inhibition | Q99714 | actives 7.6% (n = 75,000) | AID 893 | recombinant HSD17B10, NADH fluorescence kinetic | Potency, µM (top dose mostly 57.1 µM), for inactives: at the top dose activity change, negative = inhibition, hits mostly inhibitors;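 also: the protocol describes HADH2 (HSD17B10) and not the HSD17B4 of the title; potency is read from the fitted curve at half-maximal effect; % is scaled to controls: 0 for no effect and ±100 for the full control effect; nearly all actives have a fitted effect of over 70% in size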
#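 Activity followed as NADH fluorescence increase (ex 360, em 450 nm) every 30 seconds for 4 min, using final 90 uM beta-hydroxybutyryl CoA and 1 mM NAD+. Recombinant His-tagged enzyme, 20 nM, pH 9.0 Tris buffer, 15 min compound preincubation.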
# * = called active by the depositor; i = inactive; ? = inconclusive; . = no result given; ! = not confirmed by another sample; [ ] = remark or other dose. Unless noted, calls follow the shape of the dose curve; as a rule, active = well fitted curve in the direction sought with a large enough effect; inconclusive = small, poorly fitted or top-dose-only effect, or another doubt; inactive = no such curve, though single readings can be large; an effect the other way counts as inactive or inconclusive.
SMILES,4MU fluor,A350 autofl,CRE-bla Fsk,HADH2 inhib,AID923,HSD17B inhib
CCOC(=O)C1=C(C)OC(N)=C(C#N)C1c1cc(OC)c2c(c1)OCO2 (stereo unspecified),?,?,8%,?,2%,-1%
Cn1c(SCC(=O)NC(C)(C)C)nc(O)cc1=O,i,i,-6%,?,2%,8%
CCN(CC)S(=O)(=O)c1ccc(C(=O)Nc2c3c(nn2C(C)(C)C)CS(=O)(=O)C3)cc1,i,i,-10%,-6%,-1%,7%
Cc1[nH]nc(N=CC2=C(O)CC(c3ccco3)CC2=O)c1-c1ccccc1 (stereo unspecified),3e-08M*,3.2e-08M*,?,-1%,14%,?
Brc1cccc(-c2nnc(SCc3nc4ccccc4[nH]3)o2)c1,i,i,2µM*,18%,4%,-2%
C/C(=N\O)C(=O)NCCN1CCCCC1,1.2e-08M*,1.2e-08M*,3%,-8%,0%,9%
C[C@@H](C(=O)NCc1ccccc1)[C@@H]1C[C@@]1(C)[C@@H](NC(=O)OCc1ccccc1)c1ccccc1,.,.,-5%,1%,-1%,0%
CCOc1ccc(-c2nc3n(c(=O)c2C#N)CCCS3)cc1,3e-08M*,3.4e-08M*,10%,-2%,5%,20µM*
COC(=O)C1=C(C)NC(C)=C(C(=O)OC)C1C(=O)OC1CCCCC1=O (stereo unspecified),1.1e-07M*,1.5e-07M*,?,-20%,6%,?
CC(C)N1C(=O)CCC1C(=O)NCCc1ccccc1 (stereo unspecified),1.1e-08M*,1.5e-08M*,-4%,5%,-1%,7%
COc1cccc2cc(C(=O)Nc3cccc(C)n3)c(=O)oc12,?,?,-1%,16%,0%,1%
Cc1cc(C)nc(NC2=NCC(=O)N2CCc2c[nH]c3ccccc23)n1,1.5e-08M*,1.8e-08M*,-8%,3%,0%,?
COc1cccc(-c2cncnc2NCCN2CCOCC2)c1,i,i,12%,?,1%,-7%
O=S(=O)(Nc1ccc2c(c1)OCO2)c1ccc(Br)s1,i,i,-12%,?,-2%,32µM*
CCOc1cc2[nH]c(=O)n(CCCCC(=O)NCc3ccco3)c(=O)c2cc1OCC,i,i,?,11%,2%,25µM*
CCN(CC)S(=O)(=O)c1ccc(NC2c3ccccc3C(=O)N2Cc2ccc3c(c2)OCO3)cc1 (stereo unspecified),.,.,14%,-6%,0%,6%
CCn1c(SCC(=O)Nc2nc3c(s2)CCCC3)nc2c1c(=O)n(C)c(=O)n2C,i,i,-3%,5%,0%,13%
CCN(CC)CCn1c(-c2ccccc2)nc2c(N3CCOCC3)nc(C)nc21,.,.,11%,?,14%,?
Cc1cc(N2CCN(C)CC2)nc(N2CCOCC2)n1,i,i,-1%,21%,0%,5%
CNc1nc(NC)nc(-n2c(C(F)(F)F)nc3ccccc32)n1,i,?,13µM*,1%,0%,9%
COc1ccc(N(CC(=O)NC2CCCC2)C(=O)c2ccc(N3CCCCC3)nc2)cc1,1.5e-08M*,1.9e-08M*,0%,?,11%,32µM*
O=C1NCC2(CCN(CCc3ccccc3)CC2)O1,8.1e-08M*!,7.3e-08M*!,2%[17.1 µM],0%[25.6 µM],0%,1%
Cc1ccc2[nH]c3c(NCCN4CCOCC4)ncnc3c2c1,i,?,.,.,.,.
CCc1ccccc1NC(=O)CSC1=C(C#N)C(c2ccc3c(c2)OCO3)C2=C(CCCC2=O)N1 (stereo unspecified),i,i,-1%,-8%,-1%,1%
O=C(COC(=O)C1(c2ccccc2)CC1)N1CCN(c2ccc(F)cc2)CC1,i,i,1%,1%,0%,9%
SMILES,4MU fluor,A350 autofl,CRE-bla Fsk,HADH2 inhib,AID923,HSD17B inhib
CCCN1CCN(c2ncnc3c2nnn3Cc2ccccc2)CC1,i,i,7%,7%,2%,2%
COC(=O)c1[nH]c2ccc(C)cc2c1NC(=O)CN1CCN(c2ccccc2)CC1,i,?,?,-24%,-1%,32µM*
CCCN1c2cccc3cccc(c23)S1(=O)=O,1.1e-07M*,1.4e-07M*,-14%,-16%,6%,25µM*
O=C1CCC(=O)N1c1cccc(-c2nc3ccccc3o2)c1,.,.,5%,0%,-1%,32µM*
CCCCn1c(=O)cc(O)c2ccccc21,i,i,-14%,4%,2%,-21%
CC1CN(S(=O)(=O)c2cccc(-c3cn4cccnc4n3)c2)CC(C)O1 (stereo unspecified),1.9e-06M*,2.6e-06M*,-6%,13µM*,1%,7.9µM*
COC(=O)CCN(c1ccccc1)S(=O)(=O)c1ccc(OC)cc1,?,1.1e-08M*,-8%,5%,-1%,10%
CN(C)C(=O)c1ccc(-c2ccc3ncnc(NC4CC4)c3c2)cc1,i,i,?,1%,3%,-2%
CCn1c(SCC(=O)Nc2nc3ccc(OC)cc3s2)nc2c1c(=O)n(C)c(=O)n2C,i,i,2µM*,7%,-1%,8%
CCOC(=O)C1CCN(c2nc(-c3ccccc3)nc3c2oc2ccccc23)CC1,?,?,?,?,-2%,32µM*
O=C(O)C1CC(=O)N(CCc2c[nH]c3ccccc23)C1 (stereo unspecified),i,i,-10%,3%,1%,5%
COC(=O)c1cn(CC(=O)NCc2ccco2)c2ccccc12,1.1e-08M*,1.1e-08M*,0%,?,0%,8%
COC(=O)c1[nH]c2ccc(C)cc2c1NC(=O)CN1CCN(C(=O)c2ccccc2)CC1,1.6e-08M*,?,12%,7.9µM*,0%,25µM*
CCN1CCN(C(=O)c2cc3nc(-c4ccccc4)cc(C(F)(F)F)n3n2)CC1,1.4e-08M*,1.2e-08M*,?,11%,2%,4%
CC(C)COC[C@H](CN(Cc1ccccc1)c1ccccc1)N1CCCC1,?,?,-16%[17.1 µM],3.2µM*!,-4%[25.7 µM],-3%[25.6 µM]
COC(=O)c1ccc(CSc2ncnc3ccccc23)o1,.,.,0%,2%,0%,-1%
Cc1noc(C)c1C(=O)N1CCC2(CCCN(c3ccccn3)C2)CC1,i,i,-9%,-2%,1%,25µM*
O=C1c2ccc(-c3nc4ccccc4o3)cc2C(=O)N1Cc1cccnc1,3.2e-08M*,4.2e-08M*,?,27%,1%,15%
Cc1ccc(CNC(=O)c2cn(C3CCCCC3)c(=O)c3c2c2ccccc2n3C)o1,4.1e-08M*,3.1e-08M*,?,?,2%,?
c1ccc(-n2cnnc2SCc2nc3ccccc3s2)cc1,i,i,?,-5%,2%,4%
COc1ccc2c(c1)[nH]c1c(=O)n(CCN(C)C)cnc12,i,i,.,.,.,.
